Compound activity from PubChem BioAssay.
Only some compounds are listed: those with a hit (about 6% of all), similar ones and a draw of the others.
Chronic BCR inh: chronic active BCR signaling inhibition. hit rate 0.05% among 340,000. Potency, µM (series often up to 46.1 µM), inactives show at the top dose activity change, negative = inhibition, actives largely listed as inhibitors. ABC-DLBCL IkBa-CBG/CBR reporter, luminescence ratio, 4 h; active = well fitted inhibition curve with a large enough effect in the signal ratio, with a control signal flat, not every such curve was filed as active; inconclusive = small, poorly fitted or top-dose-only effect, or effect the other way, or a change in a side signal; the % refers to the signal ratio;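 note: potency is the fitted concentration of half-maximal effect; plate controls were basal doxycycline-induced cells for no effect and cells given 10 µM MG132 for full effect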
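Cell line TMD8 (human ABC DLBCL), stably expressing tet-inducible CBG68-IkBa fusion and CBR; IMDM/0.5% FBS; cpd up to 46 uM; dox induction, 4 h, 37C/5% CO2; dual luminescence; green/red ratio; MG132 control.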
DRD3 agonist: D3 dopamine receptor (human) agonism | P35462 | D3R DiscoveRx beta-arrestin cells, luminescence, 90 min | max activation, % | hit rate 0.58% among 410,000 | AID 652048; in the data active = max activation above about 30%; note: 0% is about no effect
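Cells at 1500/well, incubated overnight, then treated with pinned compounds (dopamine as control) for 90 min at 37 degrees C. DiscoveRx reagent added for 30 - 60 minutes at room temperature; luminescence read.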
D1 antag: human D1 dopamine receptor antagonism. activity change, negative = inhibition, % at 10 µM. AID 504652. HEK293 TREx D1 cells, calcium flux, dopamine EC80; stronger effect = lower value. hit rate 3.2% among 360,000; in the data active = activity change below about -30%; note: % is set by controls: 0 for no effect and ±100 for the full control effect
Target sequence (P21728 whole entry, looked up): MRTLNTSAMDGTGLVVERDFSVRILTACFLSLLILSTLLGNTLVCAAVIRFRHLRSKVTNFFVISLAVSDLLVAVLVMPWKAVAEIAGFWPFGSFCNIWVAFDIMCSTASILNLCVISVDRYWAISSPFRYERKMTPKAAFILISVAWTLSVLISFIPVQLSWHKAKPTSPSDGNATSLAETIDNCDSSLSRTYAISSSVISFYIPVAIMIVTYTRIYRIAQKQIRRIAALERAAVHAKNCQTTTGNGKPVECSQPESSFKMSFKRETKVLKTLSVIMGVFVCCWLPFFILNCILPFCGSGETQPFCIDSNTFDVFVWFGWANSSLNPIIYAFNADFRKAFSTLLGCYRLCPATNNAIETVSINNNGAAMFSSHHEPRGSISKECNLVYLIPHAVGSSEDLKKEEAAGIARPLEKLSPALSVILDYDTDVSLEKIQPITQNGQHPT
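Antagonism measured as reduced calcium response to an EC80 dopamine addition following 180 s compound pre-read; cells were inducible HEK293 Trex D1 plated overnight at 30 C, read kinetically at 1 cycle/sec.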
D1 ag: agonists of human D1 dopamine receptor | P21728 | HEK293 T-REx D1 cells, calcium flux, agonist mode | activation, % at 2 µM | hit rate 1% among 360,000 | AID 504660; in the data active = activation above about 30%; note: 0% is about no effect
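Tetracycline-induced HEK293 TREx D1 cells, force-coupled to calcium signalling, were dye-loaded with a no-wash calcium kit. Compound was pin-added after a 10 s baseline. Fluorescence was read kinetically at 1 cycle/s for 180 s, with calcium rises flagged as agonism.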
DRD3 antagonist: blocks the human D3 dopamine receptor; P35462; D3R cells, DiscoveRx beta-arrestin luminescence, antagonist mode; stronger effect = lower value; max response, negative = inhibition, %; hit rate 2.5% among 360,000; AID 652054; in the data active = max response below about -50%; inconclusive = no clear call, values can overlap the other calls; note: % is set by controls: 0 for no effect and ±100 for the full control effect
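Cells plated overnight at 1500 cells/well, then exposed to library compounds with dopamine controls for 90 minutes at 37 degrees C. DiscoveRx reagent added for 30–60 minutes at room temperature; luminescence read, quantitative HTS format.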
D1 PAM: potentiators of human D1 dopamine receptor | P21728 | HEK293 TREx D1 cells, calcium flux, dopamine EC20 potentiation | potentiation, % at 10 µM | hit rate 0.036% among 360,000 | AID 504651; in the data active = potentiation above about 30%; note: 0% is about no effect
Numbers without * were called inactive.

`CCS(=O)(=O)c1ncc(Cl)c(C(=O)N2CCN(c3cccc(Cl)c3)CC2)n1` gave DRD3 agonist -25, D1 antag -31*, D1 ag 5 and D1 PAM -4.
Cc1ccc(C2CCN(C(=O)Nc3ccc(C)c(C)c3)C2)cc1 (stereo not given) was read as Chronic BCR inh 15%, DRD3 agonist 5, D1 antag -21, D1 ag 2 and D1 PAM -3.
Cc1ccc(-n2ncc(C(=O)NCCc3ccccc3)c2C2CCN(C(=O)OC(C)(C)C)CC2)c(C)c1 was read as DRD3 agonist -2, D1 antag -5, D1 ag 4 and D1 PAM -4.
O=S(=O)(c1ccc(-c2csc(=Nc3ccc(F)cc3)n2CCCCCCO)cc1)N1CCCC1 was read as DRD3 agonist 12, D1 antag 9, D1 ag 1 and D1 PAM -2.
`O=C(COC(=O)/C=C/c1ccc(C(F)(F)F)cc1)NCc1ccco1` gave Chronic BCR inh 1%, DRD3 agonist -6, D1 antag -31*, D1 ag 6, DRD3 antagonist -6 and D1 PAM -7.
O=C(CSc1nc(-c2ccc(F)cc2)[nH]c1-c1ccccc1)NCC1CCCO1 (stereo not given) was read as DRD3 agonist -14, D1 antag -1, D1 ag -1 and D1 PAM -1.
COc1cccc(CNC(=O)N2CCC(CN3CCC(C)CC3)CC2)c1 was read as Chronic BCR inh 3%, DRD3 agonist -12, D1 antag 5, D1 ag 2 and D1 PAM -4.
`CCCOc1ccccc1C(=O)N1CCC(c2nc3ccccc3s2)CC1` gave DRD3 agonist 9, D1 antag -9, D1 ag 1 and D1 PAM 0.
`O=C(NCc1ccco1)c1cccc2c1C(=O)c1ccc(N3CCC(Cc4ccccc4)CC3)cc1S2(=O)=O` gave Chronic BCR inh 0%, DRD3 agonist 31* and DRD3 antagonist 68.
`COc1ccc(/C=C/C(=O)Nc2cc(C)nn2-c2nc3ccccc3[nH]2)cc1` gave Chronic BCR inh inconclusive, DRD3 agonist -3, D1 antag -41*, D1 ag 4, DRD3 antagonist 11 and D1 PAM -10.
`CN1CCN(c2ccc(NC(=O)c3ccc(-c4ccccc4F)o3)cc2)CC1` gave Chronic BCR inh 6%, DRD3 agonist 3, D1 antag -96*, D1 ag 5, DRD3 antagonist -14 and D1 PAM -19.
`C=CCn1c(CCC(=O)O)ccc1-c1ccccc1` gave Chronic BCR inh 11%, DRD3 agonist -6, D1 antag -56*, D1 ag 3, DRD3 antagonist -26 and D1 PAM -2.
`CC1(C)CC(=O)C2=C(C1)c1c(ccc3ccccc13)NC2c1ccco1` (stereo not given) gave Chronic BCR inh 18%, DRD3 agonist -17, D1 antag -11, D1 ag -1, DRD3 antagonist 9 and D1 PAM 30*.
Cc1ccc(/C(C#N)=C\c2ccc(N3CCOCC3)o2)cc1 was read as Chronic BCR inh inconclusive, DRD3 agonist -27, D1 antag -14, D1 ag 24, DRD3 antagonist -65* and D1 PAM -10.
For Cc1ccc(S(=O)(=O)N2CCC(=O)N([C@H](COCc3cccc(C)c3)C(C)C)CC2)cc1 the results were DRD3 agonist -3 and DRD3 antagonist -19.
For Cc1ccc(CN(C(=O)Nc2cccc(Cl)c2)c2ccccn2)cc1 the results were DRD3 agonist 1, D1 antag -2, D1 ag 1 and D1 PAM -1.
COc1cccc(CC2CC(=O)N(CCc3ccc4c(c3)OCO4)C2=O)c1 (stereo not given) was read as Chronic BCR inh inconclusive, DRD3 agonist -3, D1 antag -22, D1 ag 34*, DRD3 antagonist 1 and D1 PAM -5.
`Nc1nonc1OCCOCCOCCOc1nonc1N` gave Chronic BCR inh 5%, DRD3 agonist -13, D1 antag 0, D1 ag 3, DRD3 antagonist -59* and D1 PAM 4.
For O=C(CSc1nnc(CNC(=O)c2ccccc2)o1)NCCc1ccccc1 the results were Chronic BCR inh 8%, DRD3 agonist -19, D1 antag -2, D1 ag 6, DRD3 antagonist -68* and D1 PAM -5.
For COc1ccc(C2C=C(c3ccccc3)Nc3nc(NC(=O)c4ccc(C)cc4)nn32)cc1 (stereo not given) the results were DRD3 agonist -1, D1 antag 19, D1 ag -1 and D1 PAM -2.
For Cc1ccc(-c2ccc(=O)n(CC(=O)NCCc3ccccc3)n2)cc1 the results were Chronic BCR inh 11%, DRD3 agonist 0, D1 antag 29, D1 ag -3 and D1 PAM -1.
`COc1ccccc1N1CCN(CCCCNC(=O)c2ccc(-c3ccc(C(C)=O)cc3)cc2)CC1` gave DRD3 agonist -7.
Cc1cc2[nH]c(=O)c(=O)[nH]c2cc1S(=O)(=O)N1CCN(c2cccc(Cl)c2)CC1 was read as Chronic BCR inh 14%, DRD3 agonist -4, D1 antag -9, D1 ag 3, DRD3 antagonist -23 and D1 PAM 0.
For COc1ccc(C(=O)CCC(=O)N2CCN(c3cccc(Cl)c3)CC2)cc1 the results were Chronic BCR inh 6%, DRD3 agonist -1, D1 antag -33*, D1 ag 12, DRD3 antagonist 17 and D1 PAM -4.
Screening Cc1nnc2c(N3CCN(c4ccccc4)CC3)nc3ccc(C(=O)c4ccccc4)cc3n12 returned DRD3 agonist -3, D1 antag 2, D1 ag 4 and D1 PAM 2.
`CC1(C)CC(Cc2ccccc2C(F)(F)F)N(C(=O)OC(C)(C)C)C1` (stereo not given) gave DRD3 agonist 5 and DRD3 antagonist 0.
For O=C(Nc1ccc(O)c(-c2nc3ccccc3o2)c1)c1sc2ccccc2c1Cl the results were DRD3 agonist 2, D1 antag -30*, D1 ag 0 and D1 PAM 0.
For C/C(=N/NC(=O)CN1CCN(S(=O)(=O)c2ccc(C)cc2)CC1)c1cccc(O)c1 the results were Chronic BCR inh -2%, DRD3 agonist 6, D1 antag 11, D1 ag 1, DRD3 antagonist 1 and D1 PAM -5.
For Cc1cc(C)cc(OCC(=O)Nc2ccc(N3CCN(C(=O)c4ccco4)CC3)cc2)c1 the results were Chronic BCR inh inconclusive, DRD3 agonist 37*, D1 antag -8, D1 ag 9, DRD3 antagonist 28 and D1 PAM -2.
Cc1sc2c(c1C)c(=O)n(-c1ccc(Cl)cc1)c(=O)n2CC(=O)c1ccccc1 was read as DRD3 agonist 4, D1 antag 0, D1 ag -1 and D1 PAM 0.
